# According to paper PMC7862700, “An all-to-all approach to the identification of sequence-specific readers for epigenetic DNA modifications on cytosine”:
# Legend:
# Experiment in all cases: DAPPL (digital affinity profiling via proximity ligation, sequencing); 10 mM Tris-HCl pH 7.5, 50 mM NaCl, 1 mM DTT, 4% glycerol, room temperature, 30 min; GST-TFs on glutathione beads, 16-mer random dsDNA library, 0.1% formaldehyde crosslink after washing; high values mean tight binding
# [1] = molecular target: T1, FEV (Homo sapiens, UniProt Q99581 1-238); settings: protein: recombinant; tags: N-terminal GST; dsDNA, one strand shown
# T1 sequence: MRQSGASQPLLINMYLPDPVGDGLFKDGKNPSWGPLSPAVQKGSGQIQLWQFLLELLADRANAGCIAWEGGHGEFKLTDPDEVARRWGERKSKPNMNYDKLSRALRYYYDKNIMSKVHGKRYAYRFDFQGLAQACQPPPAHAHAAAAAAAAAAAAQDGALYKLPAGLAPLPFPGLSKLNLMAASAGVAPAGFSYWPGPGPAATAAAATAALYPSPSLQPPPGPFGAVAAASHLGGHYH
# Method in brief: (§1)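 In yeast, human transcription factors were expressed with a GST fusion, then pulled down on glutathione beads and given DNA barcodes. Pooled with a tag-only sample, they were exposed to 200 nmole of a 16-mer random double-stranded DNA library (Tris/NaCl/DTT/glycerol buffer, room temperature, 30 min), washed, crosslinked with 0.1% formaldehyde, proximity-ligated using BsaI/T4 ligase for 1 h at 37 °C, PCR-amplified and read on an Illumina NextSeq500. Each hexamer's frequency of reads for a factor, divided by the matching frequency for the tag-only sample, gives the binding signal.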
# [2] = molecular target: ETV5 (Homo sapiens, UniProt P41161 1-510); settings: protein: recombinant; tags: N-terminal GST; dsDNA, one strand shown
# Method in brief: as §1
# [3] = molecular target: HSF1 (Homo sapiens, UniProt Q00613 1-529); settings: protein: recombinant; tags: N-terminal GST; chain copies: 3; dsDNA, one strand shown
# Method in brief: as §1
# [4] = molecular target: T2, SPIC (Homo sapiens, UniProt Q8N5J4 1-248); settings: protein: recombinant; tags: N-terminal GST; dsDNA, one strand shown
# T2 sequence: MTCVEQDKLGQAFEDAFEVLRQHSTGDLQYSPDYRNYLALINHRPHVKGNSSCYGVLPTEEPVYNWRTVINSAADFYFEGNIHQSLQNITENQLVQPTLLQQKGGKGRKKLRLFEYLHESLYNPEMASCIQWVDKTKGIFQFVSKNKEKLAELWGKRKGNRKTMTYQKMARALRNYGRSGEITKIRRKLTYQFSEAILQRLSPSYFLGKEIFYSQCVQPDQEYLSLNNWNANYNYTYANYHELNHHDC
# Method in brief: as §1
# [5] = molecular target: ELF4 (Homo sapiens, UniProt Q99607 1-663); settings: protein: recombinant; tags: N-terminal GST; dsDNA, one strand shown
# Method in brief: as §1
# [6] = molecular target: T3, ELK4 (Homo sapiens, UniProt P28324-2 1-405); settings: protein: recombinant; tags: N-terminal GST; dsDNA, one strand shown
# T3 sequence: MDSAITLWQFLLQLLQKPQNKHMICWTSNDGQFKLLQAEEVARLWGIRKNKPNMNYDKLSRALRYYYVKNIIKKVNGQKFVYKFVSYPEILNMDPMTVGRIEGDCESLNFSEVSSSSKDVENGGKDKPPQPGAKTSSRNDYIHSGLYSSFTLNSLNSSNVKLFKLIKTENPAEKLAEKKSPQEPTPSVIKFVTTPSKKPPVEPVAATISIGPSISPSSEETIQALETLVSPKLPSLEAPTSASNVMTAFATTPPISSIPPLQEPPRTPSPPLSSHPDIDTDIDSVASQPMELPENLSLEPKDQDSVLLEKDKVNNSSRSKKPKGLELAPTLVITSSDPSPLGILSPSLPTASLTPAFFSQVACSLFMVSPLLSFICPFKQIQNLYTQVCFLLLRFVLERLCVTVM
# Method in brief: as §1
# [7] = molecular target: T4, ETV2 (Homo sapiens, UniProt O00321 1-342); settings: protein: recombinant; tags: N-terminal GST; dsDNA, one strand shown
# T4 sequence: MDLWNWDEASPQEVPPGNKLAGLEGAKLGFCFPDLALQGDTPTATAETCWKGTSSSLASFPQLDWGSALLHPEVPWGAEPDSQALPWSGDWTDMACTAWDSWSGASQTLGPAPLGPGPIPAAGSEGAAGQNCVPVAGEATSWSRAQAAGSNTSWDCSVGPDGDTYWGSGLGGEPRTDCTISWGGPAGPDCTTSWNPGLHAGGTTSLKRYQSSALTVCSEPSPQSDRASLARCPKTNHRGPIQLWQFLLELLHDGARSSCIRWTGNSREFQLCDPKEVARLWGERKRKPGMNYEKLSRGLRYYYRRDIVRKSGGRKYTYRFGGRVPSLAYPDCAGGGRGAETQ
# Method in brief: as §1
# [8] = molecular target: T5, ELF3 (Homo sapiens, UniProt P78545 1-371); settings: protein: recombinant; tags: N-terminal GST; dsDNA, one strand shown
# T5 sequence: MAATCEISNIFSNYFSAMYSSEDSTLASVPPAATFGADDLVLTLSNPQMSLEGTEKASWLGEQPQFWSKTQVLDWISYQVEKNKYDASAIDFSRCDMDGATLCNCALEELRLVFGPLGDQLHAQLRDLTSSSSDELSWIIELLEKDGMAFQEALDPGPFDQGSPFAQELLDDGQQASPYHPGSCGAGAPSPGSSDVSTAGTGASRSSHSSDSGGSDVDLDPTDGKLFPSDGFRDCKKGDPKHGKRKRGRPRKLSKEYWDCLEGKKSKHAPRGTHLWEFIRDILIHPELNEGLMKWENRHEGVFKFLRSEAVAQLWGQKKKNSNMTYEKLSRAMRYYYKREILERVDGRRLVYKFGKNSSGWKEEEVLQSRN
# Method in brief: as §1
# [9] = molecular target: CRX (Homo sapiens, UniProt O43186 1-299); settings: protein: recombinant; tags: N-terminal GST; dsDNA, one strand shown
# Method in brief: as §1
# [10] = molecular target: ETV1 (Homo sapiens, UniProt P50549 1-477); settings: protein: recombinant; tags: N-terminal GST; dsDNA, one strand shown
# Method in brief: as §1
# [11] = molecular target: T6, ERF (Homo sapiens, UniProt P50548 1-548); settings: protein: recombinant; tags: N-terminal GST; dsDNA, one strand shown
# T6 sequence: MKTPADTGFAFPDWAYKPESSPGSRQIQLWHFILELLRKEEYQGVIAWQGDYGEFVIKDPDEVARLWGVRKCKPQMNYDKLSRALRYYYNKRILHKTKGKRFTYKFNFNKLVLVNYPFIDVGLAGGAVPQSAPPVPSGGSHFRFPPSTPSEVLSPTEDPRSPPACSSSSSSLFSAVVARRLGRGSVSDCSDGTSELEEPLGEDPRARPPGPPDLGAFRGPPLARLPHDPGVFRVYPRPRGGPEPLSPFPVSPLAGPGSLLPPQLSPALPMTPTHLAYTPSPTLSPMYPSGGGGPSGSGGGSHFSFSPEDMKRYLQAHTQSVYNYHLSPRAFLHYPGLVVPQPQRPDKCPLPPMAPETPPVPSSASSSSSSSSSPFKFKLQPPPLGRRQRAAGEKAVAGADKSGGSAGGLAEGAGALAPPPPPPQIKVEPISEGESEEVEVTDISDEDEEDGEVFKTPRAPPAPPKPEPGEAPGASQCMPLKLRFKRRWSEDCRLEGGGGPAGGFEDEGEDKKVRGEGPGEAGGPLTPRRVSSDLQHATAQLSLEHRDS
# Method in brief: as §1
# [12] = molecular target: T7, ETV3L (Homo sapiens, UniProt Q6ZN32 1-361); settings: protein: recombinant; tags: N-terminal GST; dsDNA, one strand shown
# T7 sequence: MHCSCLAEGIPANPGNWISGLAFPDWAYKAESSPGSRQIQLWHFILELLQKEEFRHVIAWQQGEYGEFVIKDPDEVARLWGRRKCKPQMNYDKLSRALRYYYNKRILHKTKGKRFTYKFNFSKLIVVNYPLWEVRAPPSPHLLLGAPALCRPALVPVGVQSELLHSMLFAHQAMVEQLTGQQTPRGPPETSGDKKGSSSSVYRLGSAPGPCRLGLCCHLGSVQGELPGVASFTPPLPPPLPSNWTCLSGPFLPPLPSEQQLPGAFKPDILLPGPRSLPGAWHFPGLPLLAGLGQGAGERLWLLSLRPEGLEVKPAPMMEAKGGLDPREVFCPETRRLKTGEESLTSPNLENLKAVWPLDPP
# Method in brief: as §1
# [13] = molecular target: T8, ETS2 (Homo sapiens, UniProt P15036 1-469); settings: protein: recombinant; tags: N-terminal GST; dsDNA, one strand shown
# T8 sequence: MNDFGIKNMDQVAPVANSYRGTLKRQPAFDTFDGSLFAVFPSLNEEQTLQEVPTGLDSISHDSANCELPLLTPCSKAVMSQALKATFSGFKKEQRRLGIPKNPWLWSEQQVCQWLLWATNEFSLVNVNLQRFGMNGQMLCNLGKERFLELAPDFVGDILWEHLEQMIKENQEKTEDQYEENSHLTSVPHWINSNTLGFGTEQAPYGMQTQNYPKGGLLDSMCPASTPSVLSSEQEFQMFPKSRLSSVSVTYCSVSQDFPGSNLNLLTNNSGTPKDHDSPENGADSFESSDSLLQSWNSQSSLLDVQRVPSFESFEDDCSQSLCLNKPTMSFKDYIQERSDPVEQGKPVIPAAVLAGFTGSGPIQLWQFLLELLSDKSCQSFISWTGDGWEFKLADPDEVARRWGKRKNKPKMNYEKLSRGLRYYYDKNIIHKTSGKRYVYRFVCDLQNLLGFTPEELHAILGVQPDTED
# Method in brief: as §1
# [14] = molecular target: T9, SPDEF (Homo sapiens, UniProt O95238 1-335); settings: protein: recombinant; tags: N-terminal GST; dsDNA, one strand shown
# T9 sequence: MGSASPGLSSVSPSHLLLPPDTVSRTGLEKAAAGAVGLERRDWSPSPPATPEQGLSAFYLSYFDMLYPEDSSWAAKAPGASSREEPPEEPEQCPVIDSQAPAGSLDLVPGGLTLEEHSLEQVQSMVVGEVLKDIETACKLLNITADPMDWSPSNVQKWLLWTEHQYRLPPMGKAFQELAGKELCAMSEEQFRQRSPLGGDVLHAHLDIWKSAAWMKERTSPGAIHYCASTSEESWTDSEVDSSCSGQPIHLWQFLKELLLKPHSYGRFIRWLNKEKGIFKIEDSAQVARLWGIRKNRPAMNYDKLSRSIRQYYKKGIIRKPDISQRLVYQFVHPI
# Method in brief: as §1
# [15] = molecular target: T10, ETV7 (Homo sapiens, UniProt Q9Y603 1-341); settings: protein: recombinant; tags: N-terminal GST; dsDNA, one strand shown
# T10 sequence: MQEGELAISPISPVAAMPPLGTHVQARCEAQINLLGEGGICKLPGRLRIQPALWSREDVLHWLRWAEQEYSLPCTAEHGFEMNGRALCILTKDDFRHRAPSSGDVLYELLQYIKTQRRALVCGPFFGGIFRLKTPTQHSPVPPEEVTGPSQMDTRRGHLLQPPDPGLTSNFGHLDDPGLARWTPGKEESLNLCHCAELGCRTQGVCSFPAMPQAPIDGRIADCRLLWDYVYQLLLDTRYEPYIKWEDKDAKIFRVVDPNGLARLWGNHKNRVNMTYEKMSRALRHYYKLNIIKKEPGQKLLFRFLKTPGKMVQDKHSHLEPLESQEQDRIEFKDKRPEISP
# Method in brief: as §1
# [16] = molecular target: T11, ELF5 (Homo sapiens, UniProt Q9UKW6-2 1-255); settings: protein: recombinant; tags: N-terminal GST; dsDNA, one strand shown
# T11 sequence: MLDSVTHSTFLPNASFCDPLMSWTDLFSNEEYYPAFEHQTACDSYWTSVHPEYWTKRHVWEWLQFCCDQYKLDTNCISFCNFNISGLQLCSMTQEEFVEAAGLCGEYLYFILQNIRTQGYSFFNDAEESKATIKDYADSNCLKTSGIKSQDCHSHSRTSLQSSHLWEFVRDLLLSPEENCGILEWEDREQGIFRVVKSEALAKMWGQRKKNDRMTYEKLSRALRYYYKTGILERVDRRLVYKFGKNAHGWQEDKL
# Method in brief: as §1
# [17] = molecular target: T12, ETV3 (Homo sapiens, UniProt P41162-2 1-143); settings: protein: recombinant; tags: N-terminal GST; dsDNA, one strand shown
# T12 sequence: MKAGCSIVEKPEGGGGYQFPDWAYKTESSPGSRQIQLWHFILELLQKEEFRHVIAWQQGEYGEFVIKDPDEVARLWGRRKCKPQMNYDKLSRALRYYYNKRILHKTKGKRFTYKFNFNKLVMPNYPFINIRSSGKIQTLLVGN
# Method in brief: as §1
# [18] = molecular target: ETV6 (Homo sapiens, UniProt P41212 1-452); settings: protein: recombinant; tags: N-terminal GST; dsDNA, one strand shown
# Method in brief: as §1
# Chain of ETV1 (P50549 whole entry): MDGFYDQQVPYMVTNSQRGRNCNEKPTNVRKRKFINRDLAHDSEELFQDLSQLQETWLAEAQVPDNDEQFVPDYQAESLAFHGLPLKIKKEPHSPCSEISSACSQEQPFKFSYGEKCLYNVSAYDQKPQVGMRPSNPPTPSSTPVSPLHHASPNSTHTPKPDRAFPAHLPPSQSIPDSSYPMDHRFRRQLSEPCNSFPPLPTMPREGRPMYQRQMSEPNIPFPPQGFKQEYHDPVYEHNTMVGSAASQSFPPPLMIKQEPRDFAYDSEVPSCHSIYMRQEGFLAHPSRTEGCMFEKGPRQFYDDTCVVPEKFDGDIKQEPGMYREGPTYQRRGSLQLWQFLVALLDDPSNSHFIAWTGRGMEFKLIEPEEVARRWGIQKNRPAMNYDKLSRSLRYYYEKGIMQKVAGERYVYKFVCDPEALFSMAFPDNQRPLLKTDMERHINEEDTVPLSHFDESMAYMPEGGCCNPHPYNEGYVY
# Chain of CRX (O43186 whole entry): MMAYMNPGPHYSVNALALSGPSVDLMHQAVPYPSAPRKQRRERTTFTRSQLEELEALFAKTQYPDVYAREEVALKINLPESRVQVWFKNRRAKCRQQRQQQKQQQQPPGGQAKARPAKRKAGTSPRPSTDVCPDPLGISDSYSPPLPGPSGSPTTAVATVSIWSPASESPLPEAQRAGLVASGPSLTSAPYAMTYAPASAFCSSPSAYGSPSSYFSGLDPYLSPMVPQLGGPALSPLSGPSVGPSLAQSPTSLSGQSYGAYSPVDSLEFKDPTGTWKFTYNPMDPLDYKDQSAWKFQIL
# Chain of ETV5 (P41161 whole entry): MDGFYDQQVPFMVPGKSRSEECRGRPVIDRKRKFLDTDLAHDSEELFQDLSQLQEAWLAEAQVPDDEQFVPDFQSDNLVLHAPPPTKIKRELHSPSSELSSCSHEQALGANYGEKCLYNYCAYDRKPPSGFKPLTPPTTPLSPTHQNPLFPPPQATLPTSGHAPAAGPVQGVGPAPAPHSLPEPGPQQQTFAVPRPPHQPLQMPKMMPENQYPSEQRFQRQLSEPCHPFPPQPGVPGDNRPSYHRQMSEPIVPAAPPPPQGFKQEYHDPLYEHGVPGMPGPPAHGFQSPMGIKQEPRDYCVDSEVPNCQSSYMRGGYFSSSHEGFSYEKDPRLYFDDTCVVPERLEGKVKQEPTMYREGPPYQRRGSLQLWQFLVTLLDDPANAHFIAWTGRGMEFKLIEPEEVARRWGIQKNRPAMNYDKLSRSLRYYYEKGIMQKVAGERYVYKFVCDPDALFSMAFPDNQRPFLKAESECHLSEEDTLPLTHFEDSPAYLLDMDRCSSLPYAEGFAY
# Chain of HSF1 (Q00613 whole entry): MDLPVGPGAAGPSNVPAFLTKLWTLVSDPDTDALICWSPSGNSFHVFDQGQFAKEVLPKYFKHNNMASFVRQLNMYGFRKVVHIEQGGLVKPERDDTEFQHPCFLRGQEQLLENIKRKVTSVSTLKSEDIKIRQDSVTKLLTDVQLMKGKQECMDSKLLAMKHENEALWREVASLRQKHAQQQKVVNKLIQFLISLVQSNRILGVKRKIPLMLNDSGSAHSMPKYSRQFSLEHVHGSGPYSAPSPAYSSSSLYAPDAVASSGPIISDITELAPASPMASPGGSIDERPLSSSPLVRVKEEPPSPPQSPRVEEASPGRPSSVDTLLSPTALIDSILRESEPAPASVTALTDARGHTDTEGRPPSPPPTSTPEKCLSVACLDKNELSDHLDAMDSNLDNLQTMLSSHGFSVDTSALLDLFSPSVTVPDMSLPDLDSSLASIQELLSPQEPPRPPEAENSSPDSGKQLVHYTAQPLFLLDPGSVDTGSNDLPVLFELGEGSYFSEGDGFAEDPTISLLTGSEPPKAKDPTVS
# Chain of ETV6 (P41212 whole entry): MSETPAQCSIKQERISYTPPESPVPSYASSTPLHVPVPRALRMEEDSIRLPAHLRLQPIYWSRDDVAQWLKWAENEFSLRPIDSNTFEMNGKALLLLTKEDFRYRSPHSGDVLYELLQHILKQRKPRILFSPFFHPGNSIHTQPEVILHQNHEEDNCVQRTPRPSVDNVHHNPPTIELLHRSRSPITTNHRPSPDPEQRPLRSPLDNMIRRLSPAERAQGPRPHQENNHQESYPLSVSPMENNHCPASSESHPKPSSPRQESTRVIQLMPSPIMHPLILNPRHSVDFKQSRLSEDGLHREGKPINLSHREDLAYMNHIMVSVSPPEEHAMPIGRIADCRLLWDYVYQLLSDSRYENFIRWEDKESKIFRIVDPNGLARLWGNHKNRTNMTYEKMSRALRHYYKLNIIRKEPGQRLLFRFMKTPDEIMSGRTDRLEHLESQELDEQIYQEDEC
# Chain of ELF4 (Q99607 whole entry): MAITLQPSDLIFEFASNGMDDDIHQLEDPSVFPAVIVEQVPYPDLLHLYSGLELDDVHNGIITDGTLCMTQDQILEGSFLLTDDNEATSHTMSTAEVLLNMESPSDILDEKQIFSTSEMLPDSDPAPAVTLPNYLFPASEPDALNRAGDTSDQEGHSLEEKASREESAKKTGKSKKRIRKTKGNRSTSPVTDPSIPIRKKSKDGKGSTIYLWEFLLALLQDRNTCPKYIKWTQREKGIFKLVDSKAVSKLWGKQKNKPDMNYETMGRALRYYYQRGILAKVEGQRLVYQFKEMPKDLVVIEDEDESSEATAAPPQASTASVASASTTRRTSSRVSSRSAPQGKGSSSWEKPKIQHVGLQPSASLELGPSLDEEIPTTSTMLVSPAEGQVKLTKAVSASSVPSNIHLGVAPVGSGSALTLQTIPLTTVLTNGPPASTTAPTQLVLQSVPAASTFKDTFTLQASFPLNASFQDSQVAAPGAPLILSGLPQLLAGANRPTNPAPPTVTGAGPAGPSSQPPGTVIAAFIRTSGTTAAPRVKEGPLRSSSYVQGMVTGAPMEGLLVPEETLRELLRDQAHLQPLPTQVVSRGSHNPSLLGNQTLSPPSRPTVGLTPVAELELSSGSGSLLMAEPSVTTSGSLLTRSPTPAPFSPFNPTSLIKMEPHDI
sequence,measurement,setting,value
ATTGGT,binding signal,[1],"1.21 fold enrichment (6-mer frequency, TF over GST control)"
same,binding signal,[2],"1.29 fold enrichment (6-mer frequency, TF over GST control)"
same,binding signal,[3],"1.12 fold enrichment (6-mer frequency, TF over GST control)"
same,binding signal,[4],"1.24 fold enrichment (6-mer frequency, TF over GST control)"
same,binding signal,[5],"1.27 fold enrichment (6-mer frequency, TF over GST control)"
same,binding signal,[6],"1.19 fold enrichment (6-mer frequency, TF over GST control)"
same,binding signal,[7],"1.01 fold enrichment (6-mer frequency, TF over GST control)"
same,binding signal,[8],"1.14 fold enrichment (6-mer frequency, TF over GST control)"
same,binding signal,[9],"1.2 fold enrichment (6-mer frequency, TF over GST control)"
same,binding signal,[10],"1.29 fold enrichment (6-mer frequency, TF over GST control)"
same,binding signal,[11],"1.21 fold enrichment (6-mer frequency, TF over GST control)"
same,binding signal,[12],"1.24 fold enrichment (6-mer frequency, TF over GST control)"
same,binding signal,[13],"1.34 fold enrichment (6-mer frequency, TF over GST control)"
same,binding signal,[14],"1.26 fold enrichment (6-mer frequency, TF over GST control)"
same,binding signal,[15],"1.27 fold enrichment (6-mer frequency, TF over GST control)"
same,binding signal,[16],"1.19 fold enrichment (6-mer frequency, TF over GST control)"
same,binding signal,[17],"1.24 fold enrichment (6-mer frequency, TF over GST control)"
same,binding signal,[18],"1.13 fold enrichment (6-mer frequency, TF over GST control)"
